Experimental data: PubChem BioAssay
The source made the active and inactive calls. Unless noted, the rule behind the calls is not given here.

Tests used:
[1] = system: XIP peptide (Xip251-270) binding; assay: small-molecule binders of XIP peptide, primary screen, biochemical, small-molecule microarray, fluorescence 635/667 nm, 0.1 µg/mL protein (AID 1182); details: fluorescent protein binding, 635 nm, higher = more signal, called active from +8 up or from −8 down
XIP peptide (Xip251-270) = assay: small-molecule binders of XIP peptide, primary screen, biochemical, small-molecule microarray, fluorescence 635/667 nm, 0.5 µg/mL protein (AID 1183); details: small-molecule microarray binding, fluorescence 635 nm; higher = more signal
[2] = Plasmodium falciparum growth inhibition, primary screen, strain 3D7, DAPI fluorescence, 100 nL (AID 1184);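 note: parasites grown inside human red blood cells in medium with human serum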; details: P. falciparum 3D7 growth, 3 d, higher = more signal
[3] = biological target: Homeobox protein Hox-A13 (Mus musculus) (UniProt Q62424); assay: inhibitors of HoxA13-DNA binding, primary screen, biochemical, fluorescence polarization, labeled oligonucleotide (AID 1185); details: 15 min, higher = more signal, called active from +8 up or from −8 down
Sequence of Homeobox protein Hox-A13 (Mus musculus) (Q62424 whole entry, looked up): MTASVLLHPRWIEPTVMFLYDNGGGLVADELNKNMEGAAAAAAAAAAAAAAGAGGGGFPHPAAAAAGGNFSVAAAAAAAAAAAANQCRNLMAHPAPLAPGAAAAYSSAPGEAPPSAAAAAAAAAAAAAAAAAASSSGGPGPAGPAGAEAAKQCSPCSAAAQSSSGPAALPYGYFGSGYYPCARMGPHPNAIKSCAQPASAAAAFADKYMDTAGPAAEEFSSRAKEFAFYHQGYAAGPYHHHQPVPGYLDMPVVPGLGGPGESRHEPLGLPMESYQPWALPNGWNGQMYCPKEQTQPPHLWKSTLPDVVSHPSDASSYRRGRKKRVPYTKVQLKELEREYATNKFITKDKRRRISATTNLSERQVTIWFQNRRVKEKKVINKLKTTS

[4] = inhibitors of hydroxyurea-induced Chk1 phosphorylation, primary screen, imaging, HeLa, phospho-Chk1 antibody, percent positive cells (AID 1186); details: hydroxyurea-induced phospho-Chk1 immunofluorescence imaging, higher = more signal
[5] = inhibitors of hydroxyurea-induced Chk1 phosphorylation, primary screen, imaging, HeLa, phospho-Chk1 nuclear intensity (AID 1187); details: hydroxyurea-induced phospho-Chk1 immunofluorescence imaging, higher = more signal

CC(C)NC(=O)[C@@]1(c2ccc([N+](=O)[O-])cc2)CC(=O)N(CC23CC4CC(CC(C4)C2)C3)[C@@H]1c1ccc(CO)cc1
composite z-score [1]: 1.26 (inactive) | composite z-score (XIP peptide (Xip251-270)): 0.918 | z-score [2]: -0.948 | z-score [3]: -4.97 (inactive) | z-score [4]: 0.103 (inactive) | z-score [5]: 0.412 (inactive)

C=C(CCCC)/C(=C/C[C@@H](OC(C)=O)c1ccc(CO)o1)c1cnc2ccccc2c1
composite z-score [1]: 0.714 (inactive) | composite z-score (XIP peptide (Xip251-270)): 0.811 | z-score [2]: -1.38 | z-score [3]: -4.99 (inactive) | z-score [4]: 0.196 (inactive) | z-score [5]: -0.109 (inactive)

COCCOC(=O)N1C(=O)[C@@]2(c3cc(C#Cc4ccc(OC)cc4)ccc31)[C@H](c1ccc(OCCO)cc1)N1[C@H](c3ccccc3)[C@H](c3ccccc3)OC(=O)[C@H]1[C@@H]2C(=O)NC[C@H](O)c1ccccc1
composite z-score [1]: 0.849 (inactive) | composite z-score (XIP peptide (Xip251-270)): 0.713 | z-score [2]: -1.66 | z-score [3]: -0.532 (inactive) | z-score [4]: 0 (inactive) | z-score [5]: -0.0275 (inactive)

NC(=O)NCC#Cc1ccc2c(c1)[C@]1(C(=O)N2)[C@H](c2ccc(OCCO)cc2)N2[C@H](c3ccccc3)[C@H](c3ccccc3)OC(=O)[C@H]2[C@@H]1C(=O)O
composite z-score [1]: 0.348 (inactive) | composite z-score (XIP peptide (Xip251-270)): -0.0846 | z-score [2]: -1.17 | z-score [3]: -5.33 (inactive) | z-score [4]: 0.31 (inactive) | z-score [5]: 0.2 (inactive)

O=C1O[C@@H](c2ccccc2)[C@@H](c2ccccc2)N2[C@@H](c3ccc(OCCO)cc3)[C@]3(C(=O)Nc4ccc(C#CC5(O)CCCCCC5)cc43)[C@@H](C(=O)O)[C@H]12
composite z-score [1]: 2.23 (inactive) | composite z-score (XIP peptide (Xip251-270)): 0.688 | z-score [2]: -0.0628 | z-score [3]: -6.03 (inactive) | z-score [4]: -0.167 (inactive) | z-score [5]: 0.0604 (inactive)

O=C1O[C@H](Cc2ccccc2)[C@@H]2[C@H]3C=CCCC=C3CN2[C@H]1Cc1ccc(O)cc1
composite z-score [1]: 0.127 (inactive) | composite z-score (XIP peptide (Xip251-270)): -0.61 | z-score [2]: -0.947 | z-score [3]: -9.53 (active) | z-score [4]: 0.167 (inactive) | z-score [5]: -0.122 (inactive)

COCCn1c(C(=O)N(C)C)cc2c1C[C@H]1CN(C(=O)c3ccccc3)[C@@](Cc3ccc(OC)cc3)(C(=O)OC)[C@@H]21
composite z-score [1]: 0.116 (inactive) | composite z-score (XIP peptide (Xip251-270)): 0.435 | z-score [2]: -1.45 | z-score [3]: -3.91 (inactive) | z-score [4]: 0.688 (inactive) | z-score [5]: 0.542 (inactive)

CC(C)N1C(=O)c2ccccc2[C@](C)(C(=O)NCC(F)(F)F)[C@@H]1c1ccc(CO)cc1
composite z-score [1]: 0.112 (inactive) | composite z-score (XIP peptide (Xip251-270)): 0.464 | z-score [2]: -0.805 | z-score [3]: -1.98 (inactive) | z-score [4]: 0.256 (inactive) | z-score [5]: 0.462 (inactive)

COCCOC(=O)N1C(=O)[C@@]2(c3cc(C#CC4(O)CCCCCC4)ccc31)[C@H](c1ccc(O)cc1)N1[C@H](c3ccccc3)[C@H](c3ccccc3)OC(=O)[C@H]1[C@@H]2C(=O)N1CCCCCCC1
composite z-score [1]: 0.265 (inactive) | composite z-score (XIP peptide (Xip251-270)): 0.747 | z-score [2]: -1.74 | z-score [3]: 0.0885 (inactive) | z-score [4]: -0.0596 (inactive) | z-score [5]: 0.244 (inactive)

C=CCOC(=O)[C@@H]1[C@H]2C(=O)O[C@H](c3ccccc3)[C@H](c3ccccc3)N2[C@H](c2ccc(OCCOC(=O)[C@H]3C[C@H]4C(=O)N[C@@H](CCCCN(C)C)C(=O)N4[C@H]3c3ccc(O)cc3)cc2)[C@@]12C(=O)Nc1ccc(I)cc12
composite z-score [1]: 0.94 (inactive) | composite z-score (XIP peptide (Xip251-270)): 0.849 | z-score [2]: -1.92 | z-score [3]: 5.3 (inactive) | z-score [4]: 0.289 (inactive) | z-score [5]: 0.419 (inactive)

CC(C)C(=C=CC[C@H](O)c1ccccc1OCCO)C[C@H](O)c1cc(Cl)cc(Cl)c1O
composite z-score [1]: 0.35 (inactive) | composite z-score (XIP peptide (Xip251-270)): 0.622 | z-score [2]: -1 | z-score [3]: -4.67 (inactive) | z-score [4]: 0.425 (inactive) | z-score [5]: 0.353 (inactive)

O=C(O)[C@H](Cc1ccccc1)n1cc(C2(O)CCCCC2)nn1
composite z-score [1]: -0.0467 (inactive) | composite z-score (XIP peptide (Xip251-270)): 0.0248 | z-score [2]: 0.074 | z-score [3]: -1.04 (inactive) | z-score [4]: 0.402 (inactive) | z-score [5]: -0.535 (inactive)

COC(=O)C1(Cc2ccccc2)C=C2C(=C(C)C(=O)C2C)CN1 (stereo unspecified)
composite z-score [1]: -0.217 (inactive) | composite z-score (XIP peptide (Xip251-270)): 0.943 | z-score [2]: 0.235 | z-score [3]: -5.82 (inactive) | z-score [4]: 0.0869 (inactive) | z-score [5]: 0.244 (inactive)

O=C1N(CCS(=O)(=O)c2ccccc2)c2ccccc2C[C@]12N=C(c1ccc(OCCCO)cc1)O[C@@H]2c1ccccc1
composite z-score [1]: 0.412 (inactive) | composite z-score (XIP peptide (Xip251-270)): 0.811 | z-score [2]: -2.3 | z-score [3]: -4.51 (inactive) | z-score [4]: -0.36 (inactive) | z-score [5]: -0.357 (inactive)

COC(=O)[C@@]1(Cc2ccccc2)[C@H]2c3cc(C(=O)N(C)C)n(Cc4ccc(S(C)(=O)=O)cc4)c3C[C@H]2CN1C(=O)c1ccccc1
composite z-score [1]: 1.22 (inactive) | composite z-score (XIP peptide (Xip251-270)): 0.721 | z-score [2]: -1.5 | z-score [3]: -5.44 (inactive) | z-score [4]: 0.492 (inactive) | z-score [5]: 0.38 (inactive)

COCCOC(=O)N1C(=O)[C@@]2(c3cc(C#CCC(C(=O)OC)C(=O)OC)ccc31)[C@H](C(N)=O)[C@H]1C(=O)O[C@H](c3ccccc3)[C@H](c3ccccc3)N1[C@@H]2c1ccc(O)cc1
composite z-score [1]: 0.896 (inactive) | composite z-score (XIP peptide (Xip251-270)): 0.77 | z-score [2]: -2.1 | z-score [3]: 0.218 (inactive) | z-score [4]: -0.0553 (inactive) | z-score [5]: 0.0543 (inactive)

[N-]=[N+]=NCc1ccccc1[C@@H]1OC(c2ccc(OCCCO)cc2)=N[C@]1(Cc1ccccc1N=[N+]=[N-])C(=O)O
composite z-score [1]: 1.21 (inactive) | composite z-score (XIP peptide (Xip251-270)): 0.722 | z-score [2]: -1.9 | z-score [3]: -3.59 (inactive) | z-score [4]: 0.277 (inactive) | z-score [5]: 0.585 (inactive)

C=CCN1C(=O)[C@]2(O[C@H](CCn3cc([C@H](O)c4ccccc4)nn3)[C@@H]([Si](C)(C)c3ccc(OC)cc3)[C@@H]2C)c2cc(NC(=O)c3ccc(OC)cc3)ccc21
composite z-score [1]: 0.586 (inactive) | composite z-score (XIP peptide (Xip251-270)): 0.309 | z-score [2]: -2.77 | z-score [3]: -4.56 (inactive) | z-score [4]: -0.552 (inactive) | z-score [5]: 0.0018 (inactive)

O=C1C2C=CC(C(O)C3CCCCC3)N(n3cnnc3)C2C(=O)N1Cc1ccccc1 (stereo unspecified)
composite z-score [1]: 0.534 (inactive) | composite z-score (XIP peptide (Xip251-270)): -0.0061 | z-score [2]: -0.902 | z-score [3]: -1.8 (inactive) | z-score [4]: 0.359 (inactive) | z-score [5]: -0.394 (inactive)

[N-]=[N+]=Nc1ccccc1C[C@@]1(C(=O)NCC(O)CO)N=C(c2ccc(OCCCO)cc2)O[C@@H]1c1ccccc1 (stereo partly specified)
composite z-score [1]: 0.105 (inactive) | composite z-score (XIP peptide (Xip251-270)): 0.75 | z-score [2]: -1.45 | z-score [3]: -5.72 (inactive) | z-score [4]: -0.416 (inactive) | z-score [5]: -0.145 (inactive)

COC(=O)[C@H](Cc1ccc(O)cc1)N[C@@H](/C=C/C1CC1)[C@H](O)Cc1ccccc1
composite z-score [1]: -0.364 (inactive) | composite z-score (XIP peptide (Xip251-270)): -0.0324 | z-score [2]: 1.55 | z-score [3]: -5.14 (inactive) | z-score [4]: 0.412 (inactive) | z-score [5]: 0.0577 (inactive)
